Results: PubChem BioAssay (NCI)
The panel holds about 79,000 compounds, 15% with a hit somewhere; the sample as a whole holds those more often. Values without a mark were called inactive. Active and inactive are the calls of the source. Rule as the data show it: active = growth inhibition above about 70%; inactive = the rest.

How the values were obtained:
[1] = NCI Yeast Anticancer Drug Screen. Data for the rad50 strain (AID 155);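 also: 0% = growth of vehicle-only cultures of the same strain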; conditions: S. cerevisiae rad50 strain growth inhibition, active compounds read high
How it was run: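 DNA repair mutant yeast, compound exposure, growth read-out; inhibition is taken relative to vehicle.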

[2] = NCI Yeast Anticancer Drug Screen. Data for the mec2-1 strain (AID 157); conditions: S. cerevisiae mec2-1 strain, active compounds read high
How it was run: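 Test agents were screened against the mec2-1 yeast strain, with defined DNA repair or cell cycle alteration. Growth was scored as inhibition against vehicle-only controls.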

[3] = NCI Yeast Anticancer Drug Screen. Data for the sgs1 mgt1 strain (AID 161);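 also: 0% = growth of cultures given vehicle only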; conditions: S. cerevisiae sgs1 mgt1 strain, active compounds read high
How it was run: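 Genetically altered yeast, compound exposure, growth inhibition relative to vehicle.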

[4] = NCI Yeast Anticancer Drug Screen. Data for the cln2 rad14 strain (AID 165);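 also: 0% = growth equal to vehicle treated cultures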; conditions: S. cerevisiae cln2 rad14 strain, active compounds read high
How it was run: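 Growth of compound-exposed yeast (cln2 rad14 genotype) measured and expressed as inhibition relative to vehicle.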

[5] = NCI Yeast Anticancer Drug Screen. Data for the bub3 strain (AID 167); conditions: S. cerevisiae bub3 mutant strain, active compounds read high
How it was run: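 In this screen, a yeast mutant lacking normal mitotic checkpoint function is challenged with compound. Relative growth versus vehicle gives the inhibition value.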

[6] = NCI Yeast Anticancer Drug Screen. Data for the mlh1 rad18 strain (AID 175); conditions: S. cerevisiae mlh1 rad18 strain growth inhibition, active compounds read high
How it was run: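 In this whole-cell yeast screen, a strain with altered DNA damage repair is challenged with compound, and its growth is measured against matched vehicle-treated controls.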

[7] = at 5.0 µM (retest, dose inferred, filed as 0.5)
[8] = at 50.0 µM (retest, dose inferred, filed as 5.0)

[O-][n+]1ccccc1Sc1nc(Sc2cccc[n+]2[O-])nc(Sc2cccc[n+]2[O-])n1
growth inhibition [1, 7]: 98% (active) | growth inhibition [1, 8]: 99% (active) | growth inhibition ([1]; at 50.0 µM): 89.8% (active) | growth inhibition [2, 7]: 99% (active) | growth inhibition [2, 8]: 99% (active) | growth inhibition ([2]; at 50.0 µM): 91.7% (active) | growth inhibition [3, 7]: 99% (active) | growth inhibition [3, 8]: 98% (active) | growth inhibition ([3]; at 50.0 µM): 92.7% (active) | growth inhibition [4, 7]: 98% (active) | growth inhibition [4, 8]: 98% (active) | growth inhibition ([4]; at 50.0 µM): 90% (active) | growth inhibition [5, 7]: 98% (active) | growth inhibition [5, 8]: 99% (active) | growth inhibition ([5]; at 50.0 µM): 90.3% (active) | growth inhibition [6, 7]: 100% (active) | growth inhibition [6, 8]: 99% (active) | growth inhibition ([6]; at 50.0 µM): 88.4% (active)

CCCC(C1=C(O)CC(C)CC1=O)C1=C(O)CC(C)CC1=O (stereo not given)
growth inhibition [1, 7]: -6% | growth inhibition [1, 8]: -2% | growth inhibition ([1]; at 50.0 µM): -8.7% | growth inhibition [2, 7]: -5% | growth inhibition [2, 8]: -4% | growth inhibition ([2]; at 50.0 µM): 0.4% | growth inhibition [3, 7]: -4% | growth inhibition [3, 8]: 8% | growth inhibition ([3]; at 50.0 µM): -5.6% | growth inhibition [4, 7]: -34% | growth inhibition [4, 8]: 23% | growth inhibition ([4]; at 50.0 µM): -24.4% | growth inhibition [5, 7]: -6% | growth inhibition [5, 8]: 19% | growth inhibition ([5]; at 50.0 µM): -7.2% | growth inhibition [6, 7]: 4% | growth inhibition [6, 8]: 28% | growth inhibition ([6]; at 50.0 µM): 0.45%

O=C1COCC(=O)OCCOCCSCCOCCO1
growth inhibition [1, 7]: 5% | growth inhibition [1, 8]: 11% | growth inhibition ([1]; at 50.0 µM): -4.6% | growth inhibition [2, 7]: 0% | growth inhibition [2, 8]: 5% | growth inhibition ([2]; at 50.0 µM): -1.2% | growth inhibition [3, 7]: 1% | growth inhibition [3, 8]: 1% | growth inhibition ([3]; at 50.0 µM): -7% | growth inhibition [4, 7]: 4% | growth inhibition [4, 8]: 41% | growth inhibition ([4]; at 50.0 µM): 37.2% | growth inhibition [5, 7]: -4% | growth inhibition [5, 8]: 4% | growth inhibition ([5]; at 50.0 µM): 8.75% | growth inhibition [6, 7]: 8% | growth inhibition [6, 8]: 15% | growth inhibition ([6]; at 50.0 µM): 7.75%

COC1=C(Br)C(=O)N/C1=C(\OC)c1ccccc1
growth inhibition [1, 7]: 4% | growth inhibition [1, 8]: 9% | growth inhibition ([1]; at 50.0 µM): 11.3% | growth inhibition [2, 7]: 4% | growth inhibition [2, 8]: 1% | growth inhibition ([2]; at 50.0 µM): -8.9% | growth inhibition [3, 7]: 6% | growth inhibition [3, 8]: 15% | growth inhibition ([3]; at 50.0 µM): 29.9% | growth inhibition [4, 7]: 6% | growth inhibition [4, 8]: 0% | growth inhibition ([4]; at 50.0 µM): 37.9% | growth inhibition [5, 7]: 21% | growth inhibition [5, 8]: 0% | growth inhibition ([5]; at 50.0 µM): -1.65% | growth inhibition [6, 7]: 2% | growth inhibition [6, 8]: 4% | growth inhibition ([6]; at 50.0 µM): 6.15%

O=C(NNc1ccccc1)C(O)C(O)C(O)C(O)C(O)C(O)C(O)CO (stereo not given)
growth inhibition [1, 7]: 17% | growth inhibition [1, 8]: 87% (active) | growth inhibition ([1]; at 50.0 µM): 69.1% | growth inhibition [2, 7]: 10% | growth inhibition [2, 8]: 78% (active) | growth inhibition ([2]; at 50.0 µM): 39.4% | growth inhibition [3, 7]: 10% | growth inhibition [3, 8]: 82% (active) | growth inhibition ([3]; at 50.0 µM): 88.1% (active) | growth inhibition [4, 7]: 3% | growth inhibition [4, 8]: 82% (active) | growth inhibition ([4]; at 50.0 µM): 95.9% (active) | growth inhibition [5, 7]: 1% | growth inhibition [5, 8]: 94% (active) | growth inhibition ([5]; at 50.0 µM): 88.3% (active) | growth inhibition [6, 7]: 45% | growth inhibition [6, 8]: 96% (active) | growth inhibition ([6]; at 50.0 µM): 92.8% (active)

CCOC(=O)c1sc2c(c1O)c(=O)n(-c1ccccc1)c(=S)n2-c1ccccc1
growth inhibition [1, 7]: 84% (active) | growth inhibition [1, 8]: 98% (active) | growth inhibition ([1]; at 50.0 µM): 95.7% (active) | growth inhibition [2, 7]: 90% (active) | growth inhibition [2, 8]: 98% (active) | growth inhibition ([2]; at 50.0 µM): 95.8% (active) | growth inhibition [3, 7]: 83% (active) | growth inhibition [3, 8]: 98% (active) | growth inhibition ([3]; at 50.0 µM): 95.5% (active) | growth inhibition [4, 7]: 86% (active) | growth inhibition [4, 8]: 98% (active) | growth inhibition ([4]; at 50.0 µM): 85.3% (active) | growth inhibition [5, 7]: 47% | growth inhibition [5, 8]: 97% (active) | growth inhibition ([5]; at 50.0 µM): 95.2% (active) | growth inhibition [6, 7]: 92% (active) | growth inhibition [6, 8]: 98% (active) | growth inhibition ([6]; at 50.0 µM): 95% (active)

O=C(NNc1ccccc1)c1ccccc1Cl
growth inhibition [1, 7]: -3% | growth inhibition [1, 8]: 93% (active) | growth inhibition ([1]; at 50.0 µM): 97.5% (active) | growth inhibition [2, 7]: 9% | growth inhibition [2, 8]: 89% (active) | growth inhibition ([2]; at 50.0 µM): 92% (active) | growth inhibition [3, 7]: 15% | growth inhibition [3, 8]: 91% (active) | growth inhibition ([3]; at 50.0 µM): 96% (active) | growth inhibition [4, 7]: -9% | growth inhibition [4, 8]: 89% (active) | growth inhibition ([4]; at 50.0 µM): 93% (active) | growth inhibition [5, 7]: -14% | growth inhibition [5, 8]: 95% (active) | growth inhibition ([5]; at 50.0 µM): 95.7% (active) | growth inhibition [6, 7]: 13% | growth inhibition [6, 8]: 97% (active) | growth inhibition ([6]; at 50.0 µM): 95.6% (active)

CCCOC(=O)C(S)C(S)C(=O)OCCC (stereo not given)
growth inhibition [1, 7]: 23% | growth inhibition [1, 8]: 50% | growth inhibition ([1]; at 50.0 µM): 11.1% | growth inhibition [2, 7]: 2% | growth inhibition [2, 8]: 32% | growth inhibition ([2]; at 50.0 µM): 2.15% | growth inhibition [3, 7]: -16% | growth inhibition [3, 8]: 53% | growth inhibition ([3]; at 50.0 µM): 12.4% | growth inhibition [4, 7]: 19% | growth inhibition [4, 8]: 90% (active) | growth inhibition ([4]; at 50.0 µM): 40% | growth inhibition [5, 7]: 5% | growth inhibition [5, 8]: 94% (active) | growth inhibition ([5]; at 50.0 µM): 26.8% | growth inhibition [6, 7]: 2% | growth inhibition [6, 8]: 75% (active) | growth inhibition ([6]; at 50.0 µM): 48.2%

O=C(Nc1ccccc1[N+](=O)[O-])/C(=N/Nc1cccc(Cl)c1)c1c(O)c2ccccc2oc1=O
growth inhibition [1, 7]: 29% | growth inhibition [1, 8]: 29% | growth inhibition ([1]; at 50.0 µM): 87.1% (active) | growth inhibition [2, 7]: 36% | growth inhibition [2, 8]: 36% | growth inhibition ([2]; at 50.0 µM): 79.5% (active) | growth inhibition [3, 7]: 35% | growth inhibition [3, 8]: 35% | growth inhibition ([3]; at 50.0 µM): 89.5% (active) | growth inhibition [4, 7]: 11% | growth inhibition [4, 8]: 11% | growth inhibition ([4]; at 50.0 µM): 43.2% | growth inhibition [5, 7]: 27% | growth inhibition [5, 8]: 27% | growth inhibition ([5]; at 50.0 µM): 78.8% (active) | growth inhibition [6, 7]: 44% | growth inhibition [6, 8]: 44% | growth inhibition ([6]; at 50.0 µM): 70% (active)

O=C1CSC(=S)N1/N=C/c1ccc(Cl)c([N+](=O)[O-])c1
growth inhibition [1, 7]: 28% | growth inhibition [1, 8]: 86% (active) | growth inhibition ([1]; at 50.0 µM): 63.8% | growth inhibition [2, 7]: 0% | growth inhibition [2, 8]: 40% | growth inhibition ([2]; at 50.0 µM): 52.1% | growth inhibition [3, 7]: 2% | growth inhibition [3, 8]: 77% (active) | growth inhibition ([3]; at 50.0 µM): 27.4% | growth inhibition [4, 7]: -16% | growth inhibition [4, 8]: 40% | growth inhibition ([4]; at 50.0 µM): -37.7% | growth inhibition [5, 7]: -8% | growth inhibition [5, 8]: 46% | growth inhibition ([5]; at 50.0 µM): 57.9% | growth inhibition [6, 7]: 2% | growth inhibition [6, 8]: 91% (active) | growth inhibition ([6]; at 50.0 µM): 61.2%
